Measurements taken from PubChem BioAssay (NCATS).
Inconclusive results are not listed. Activity calls are given as the source filed them. Calls come from the whole dose curve; as a rule, active = well fitted curve in the direction sought with a large enough effect; inconclusive = small, poorly fitted or top-dose-only effect, or another doubt; inactive = no such curve, though single readings can be large; an effect the other way counts as inactive or inconclusive.

Legend:
[1] = qHTS of pediatric cancer cell lines to identify multiple opportunities for drug repurposing: Primary screen for NB-EBc1 cells (AID 1347095); note: potency is the fitted concentration of half-maximal effect;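 for activity change, negative = cytotoxic: plate controls were DMSO neutral control for no effect and bortezomib for full effect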
Method in brief: (§1)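 Phenotypic viability qHTS, 48 h compound exposure, CellTiter-Glo luminescence read-out; multi-concentration dosing so that potency and efficacy derive directly from the primary screen's curves.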

[2] = qHTS of pediatric cancer cell lines to identify multiple opportunities for drug repurposing: Primary screen for U-2 OS cells (AID 1347096); note: nearly all actives have a fitted effect of over 50% in size; note: potency is the fitted concentration of half-maximal effect;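 for activity change, negative = cytotoxic: plate controls were DMSO wells for no effect and bortezomib positive control wells for full effect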
Method in brief: (§2)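 Viability after 48 h compound treatment at 37C, 500-1,000 cells/well, read as ATP luminescence with CellTiter-Glo. Primary screens used 11-point (MIPE, 0.78 nM-46 µM) or 8-point (NPC, 0.59 nM-46 µM) final concentrations; follow-up screens used 11-point dilutions.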

[3] = qHTS of pediatric cancer cell lines to identify multiple opportunities for drug repurposing: Primary screen for Saos-2 cells (AID 1347097); note: nearly all actives have a fitted effect of over 40% in size; note: potency is the fitted concentration of half-maximal effect; for activity change, negative = cytotoxic: % is set by controls: 0 for no effect and ±100 for the full control effect
Method in brief: as §1

[4] = qHTS of pediatric cancer cell lines to identify multiple opportunities for drug repurposing: Primary screen for LAN-5 cells (AID 1347100); note: potency is the fitted concentration of half-maximal effect;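 for activity change, negative = cytotoxic: plate controls were DMSO neutral control for no effect and bortezomib positive control for full effect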
Method in brief: as §2

[5] = qHTS of pediatric cancer cell lines to identify multiple opportunities for drug repurposing: Primary screen for BT-12 cells (AID 1347101);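 note: plate controls were DMSO for no effect and bortezomib positive control for full effect; nearly all actives have a fitted effect of over 25% in size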
Method in brief: (§3)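 Cells (500-1,000/well) rested 5 h, then received compounds for 48 h; metabolically active cells were measured by CellTiter-Glo luminescence. Final concentrations spanned up to 46 µM (MIPE, 11-point) or 0.59 nM-46 µM (NPC, 8-point) in primary screens, 11-point in follow-ups.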

[6] = qHTS of pediatric cancer cell lines to identify multiple opportunities for drug repurposing: Primary screen for Rh18 cells (AID 1347102); note: nearly all actives have a fitted effect of over 65% in size; note: potency is the fitted concentration of half-maximal effect; for activity change, negative = cytotoxic: % is set by controls: 0 for no effect and ±100 for the full control effect
Method in brief: as §2

[7] = qHTS of pediatric cancer cell lines to identify multiple opportunities for drug repurposing: Primary screen for OHS-50 cells (AID 1347103); note: nearly all actives have a fitted effect of over 40% in size; note: potency is the fitted concentration of half-maximal effect;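 for activity change, negative = cytotoxic: plate controls were DMSO neutral control for no effect and bortezomib positive control for full effect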
Method in brief: as §3

[8] = qHTS of pediatric cancer cell lines to identify multiple opportunities for drug repurposing: Primary screen for RD cells (AID 1347104); note: nearly all actives have a fitted effect of over 55% in size; note: potency is the fitted concentration of half-maximal effect;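 for activity change, negative = cytotoxic: plate controls were DMSO for no effect and bortezomib for full effect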
Method in brief: as §1

[9] = qHTS of pediatric cancer cell lines to identify multiple opportunities for drug repurposing: Primary screen for SK-N-SH cells (AID 1347098);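 note: DMSO served as neutral control and bortezomib at 2.3 µM as positive control; % is set by controls: 0 for no effect and ±100 for the full control effect; nearly all actives have a fitted effect of over 65% in size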
Method in brief: as §3

[10] = qHTS of pediatric cancer cell lines to identify multiple opportunities for drug repurposing: Primary screen for NB1643 cells (AID 1347099); note: nearly all actives have a fitted effect of over 50% in size; note: potency is the fitted concentration of half-maximal effect;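 for activity change, negative = cytotoxic: plate controls were DMSO neutral control for no effect and bortezomib positive control for full effect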
Method in brief: as §1

CC[C@H](CC[C@@H](C)[C@H]1CC[C@H]2[C@@H]3CC=C4C[C@@H](O)CC[C@]4(C)[C@@H]3CC[C@]12C)C(C)C
inactive: Potency [1] | Potency [2] | Potency [3] | Potency [4] | Potency [5] | Potency [6] | Potency [7] | Potency [8]

CC(C)(O)[C@H]1CC[C@@](C)([C@H]2[C@@H](O)C[C@@]3(C)[C@@H]4C[C@H](O[C@@H]5O[C@H](CO)[C@@H](O)[C@H](O)[C@@H]5O)[C@H]5C(C)(C)[C@@H](O[C@@H]6OC[C@@H](O)[C@H](O)[C@@H]6O)CC[C@@]56C[C@@]46CC[C@]23C)O1
inactive: Potency [1] | Potency [2] | Potency [3] | Potency [4] | Potency [5] | Potency [6] | Potency [7] | Potency [8]

CCN1CCN(C(=O)N[C@H](C(=O)N[C@@H]2C(=O)N3C(C(=O)O)=C(CSc4nnnn4C)CS[C@@H]23)c2ccc(O)cc2)C(=O)C1=O
inactive: activity change, negative = cytotoxic [1] 14.5% [at 9.22 µM] | activity change, negative = cytotoxic [2] 20.8% [at 9.22 µM] | activity change, negative = cytotoxic [3] 18.2% [at 9.22 µM] | activity change, negative = cytotoxic [4] -3.47% [at 9.22 µM] | activity change, negative = cytotoxic [5] 17.1% [at 11.5 µM] | activity change, negative = cytotoxic [6] 10.3% [at 9.22 µM] | activity change, negative = cytotoxic [7] 20.3% [at 11.5 µM] | activity change, negative = cytotoxic [8] 6.64% [at 9.22 µM]

CC(C)(C)[C@H](NC(=O)c1ccc(N)c(Cl)c1)C(=O)N1CCC[C@@H]1C(=O)N[C@H](C#N)CC(=O)O
inactive: activity change, negative = cytotoxic [1] 14.9% [at 4.84 µM] | activity change, negative = cytotoxic [2] 9.94% [at 4.84 µM] | activity change, negative = cytotoxic [9] 23.1% [at 6 µM] | activity change, negative = cytotoxic [4] 8.05% [at 4.84 µM] | activity change, negative = cytotoxic [5] 15.5% [at 6.03 µM] | activity change, negative = cytotoxic [6] 0.535% [at 4.84 µM] | activity change, negative = cytotoxic [7] -19.6% [at 6.18 µM]

NC(=O)c1ncn([C@@H]2O[C@H](CO)[C@@H](O)[C@@H]2O)c1N
inactive: Potency [1] | Potency [2] | Potency [9] | Potency [10] | Potency [4] | Potency [5] | Potency [6] | Potency [7] | Potency [8]

CC(C)OC(=O)[C@H](C)N[P@](=O)(OC[C@H]1O[C@@H](n2ccc(=O)[nH]c2=O)[C@](C)(F)[C@H]1O)Oc1ccccc1
inactive: Potency [1] | Potency [2] | Potency [9] | Potency [4] | Potency [5] | Potency [6] | Potency [7] | Potency [8]

NC(=O)Nc1sc(-c2ccc(F)cc2)cc1C(N)=O
active: Potency [1] 469 nM | Potency [2] 4690 nM | Potency [3] 2350 nM | Potency [10] 4690 nM | Potency [4] 1180 nM | Potency [6] 5260 nM | Potency [7] 432 nM | Potency [8] 1660 nM

C[C@@H]1[C@H](C)CC[C@]2(C(=O)O)CC[C@]3(C)C(=CC[C@@H]4[C@@]5(C)C[C@@H](O)[C@H](O)[C@@](C)(CO)[C@H]5CC[C@]43C)[C@@H]12
inactive: Potency [1] | Potency [2] | Potency [9] | Potency [10] | Potency [4] | Potency [5] | Potency [6] | Potency [8]
